According to PubChem BioAssay (NCATS):
Inconclusive results are not listed. Where a call stands in place of a potency, no number is given. Calls of active or inactive are those of the source. Calls come from the whole dose curve; as a rule, active = well fitted curve in the direction sought with a large enough effect; inconclusive = small, poorly fitted or top-dose-only effect, or another doubt; inactive = no such curve, though single readings can be large; an effect the other way counts as inactive or inconclusive.

What was measured:
[1] = test system: Zika virus NS2B-NS3 protease (unlinked complex); assay: Primary screen GU Rhodamine qHTS for Zika virus inhibitors: Unlinked NS2B-NS3 protease assay (AID 1347159); note: nearly all actives have a fitted effect of over 60% in size; note: potency is the fitted concentration of half-maximal effect
Summary of the method: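 Enzyme 25 nM in Tris-HCl pH 8.0 + 0.01% Tween 20; compounds up to 114 microM, 15 min RT dark; + Rhod110 substrate 1.5 microM; read t0 and 15 min; delta fluorescence → % inhibition → 4-parameter Hill fit.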

[2] = test system: Zika virus NS2B-NS3 protease (linked construct); assay: Primary screen NINDS Rhodamine qHTS for Zika virus inhibitors (AID 1347160); note: nearly all actives have a fitted effect of over 55% in size
Summary of the method: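 Enzyme (25 nM, linked NS2B-NS3) was preincubated 15 min with compound in 10 mM Tris-HCl pH 8.0, 0.01% Tween 20. Rhodamine110 substrate (1.5 microM) was then added and fluorescence read at start and after 15 min.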

[3] = biological target: Calcium and integrin-binding protein 1 (Homo sapiens) (UniProt Q99828); assay: Primary qHTS for Identification of Calcium Integrin Binding Protein 1 (CIB1) Competitor (AID 1508620);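 note: GST tagged CIB1 binding a fluorescein labelled alphaIIb integrin peptide tracer; top concentration of the series differs between compounds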
Summary of the method: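 CIB1-GST (1 uM final) and compound incubated 15 min at room temperature before adding FITC-alphaIIb peptide tracer (100 nM final). Competition for binding read by fluorescence polarization (ex 480, em 540) after another 15 min at room temperature.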

[4] = qHTS to identify inhibitors of the type 1 interferon - major histocompatibility complex class I in skeletal muscle: primary screen against the NCATS Mechanism Interrogation Plate v5.0 (MIPE) Libary (AID 1347411); note: nearly all actives have a fitted effect of over 65% in size; note: potency is the fitted concentration of half-maximal effect
Summary of the method: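 HLA-B HiBit myoblasts, dexamethasone-free medium + 4 ng/ml IFN-b, 24 h compound, 11-pt 1:3 from 46 uM final. Readout: Nano-Glo HiBiT lytic luminescence after 10 min lysis, RT.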

[5] = Confirmatory screen NINDS Rhodamine qHTS for Zika virus inhibitors (AID 1347161); note: nearly all actives have a fitted effect of over 60% in size; note: potency is the fitted concentration of half-maximal effect
Summary of the method: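 Purified linked NS2B-NS3 protease (NS2B hydrophilic domain joined to NS3 protease by flexible linker), 25 nM in 10 mM Tris-HCl pH 8.0, 0.01% Tween 20. Compounds titrated, 15 min preincubation at room temperature; 1.5 microM Rhodamine110 substrate, FITC fluorescence change over 15 min.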

[6] = test system: Zika virus NS2B-NS3 protease (linked); assay: 384 well plate NINDS AMC confirmatory qHTS for Zika virus inhibitors (AID 1347163);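 note: linked protease at 5 30 or 60 nM final depending on run; fluorescence of AMC released from Ac-VKTGKR-AMC peptide cleaved by the protease; top concentration of the series differs between compounds; nearly all actives have a fitted effect of over 50% in size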
Summary of the method: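 Enzyme (5, 30 or 60 nM final) first met test compounds for ~15 min. The AMC-tagged peptide Ac-VKTGKR-AMC followed at 30 microM. Fluorescence was then recorded at 25 min and scaled against no-enzyme and no-inhibitor wells.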

[7] = Vero cells viability qHTS for Zika virus inhibitors (AID 1347167)
Summary of the method: (§1)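 Luminescent ATP readout (CellTiter Glo) after 30 min at 37 degrees C gives viability; cells in DMEM + 4% FBS were treated 24 to 48 hours with compound, following overnight attachment.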

[8] = test system: Zika virus NS2B-NS3 protease (linked construct); assay: 384 well plate NINDS Rhodamine confirmatory qHTS for Zika virus inhibitors (AID 1347164); note: top concentration of the series differs between compounds; nearly all actives have a fitted effect of over 65% in size
Summary of the method: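 Compounds are incubated about 15 minutes with linked protease (5, 30 or 60 nM final). Rhodamine 110-tagged Ac-LKRR substrate (10 microM final) is added and fluorescence measured after 25 minutes.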

[9] = HepG2 cells viability qHTS for Zika virus inhibitors (AID 1347168); note: potency is the fitted concentration of half-maximal effect
Summary of the method: as §1

Calcium and integrin-binding protein 1 (Homo sapiens), sequence (Q99828 whole entry, looked up): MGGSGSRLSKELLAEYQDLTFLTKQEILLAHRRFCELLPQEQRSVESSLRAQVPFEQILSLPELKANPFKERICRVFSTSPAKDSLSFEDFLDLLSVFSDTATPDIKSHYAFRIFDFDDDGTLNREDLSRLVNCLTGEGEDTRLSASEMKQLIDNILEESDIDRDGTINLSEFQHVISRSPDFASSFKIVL

Which results are given for CC(C)c1noc(N2CCC(COc3ccc(-c4ccc(S(C)(=O)=O)cc4)nc3)CC2)n1?
Potency [1]: inactive; Potency [2]: inactive; outcome [3]: inactive

Which results are given for NCC(=O)Nc1ccc(-n2nc(C(F)(F)F)cc2-c2ccc3c(ccc4ccccc43)c2)cc1?
Potency [1]: inactive; Potency [2]: inactive; Potency [4]: inactive; outcome [3]: inactive

Which results are given for COc1cc2c(Oc3ccc(NC(=O)C4(C(=O)Nc5ccc(F)cc5)CC4)cc3F)ccnc2cc1OCCCN1CCOCC1?
Potency [1]: inactive; Potency [2]: inactive; outcome [3]: inactive

With CNC(=O)c1nn(C)c2c1C(C)(C)Cc1cnc(Nc3ccc(N4CCN(C)CC4)cc3)nc1-2 as the compound, how does the Potency [1] read?
Its Potency is “inactive”.

And the Potency [2]?
The Potency was “inactive”.

And the outcome [3]?
Its outcome is “inactive”.

With Nc1ccccc1NC(=O)c1ccc(CNc2nccc(-c3cccnc3)n2)cc1 as the compound, how does the Potency [1] read?
Its Potency is “inactive”.

And the Potency [2]?
Its Potency is “inactive”.

And the outcome [3]?
Its outcome is “inactive”.

For c1ccc2c(CCNc3ccc(Nc4ccncc4)cc3)c[nH]c2c1, which Potency [1] is on record?
Its Potency is “inactive”.

And the Potency [2]?
The Potency was “inactive”.

And the outcome [3]?
The outcome was “inactive”.

Which Potency [1] does the source give for COc1ccc(F)c(F)c1C(=O)c1cnc(NC2CCN(S(C)(=O)=O)CC2)nc1N here?
Its Potency is “inactive”.

What about the Potency [2] of the same compound?
Its Potency is “inactive”.

What about the outcome [3] of the same compound?
The outcome was “inactive”.

With OCCCNc1cc(-c2ccnc(Nc3cccc(Cl)c3)n2)ccn1 as the compound, how does the Potency [1] read?
Its Potency is “inactive”.

And the Potency [2]?
Its Potency is “inactive”.

What about the Potency [4] of the same compound?
The Potency was 0.0415 µM (active).

What about the outcome [3] of the same compound?
Its outcome is “inactive”.

Which results are given for C=CC(=O)Nc1cccc(Oc2nc(Nc3ccc(N4CCN(C)CC4)cc3)ncc2Cl)c1?
Potency [1]: inactive; Potency [2]: inactive; Potency [4]: 16.5 µM (active); outcome [3]: inactive

With Cc1ccc2nc(NC(=O)CSc3nc4c(c(=O)n3-c3ccccc3)SCC4)sc2c1 as the compound, how does the Potency [1] read?
Its Potency is “inactive”.

And the Potency [2]?
The Potency was “inactive”.

And the Potency [4]?
Its Potency is “inactive”.

What about the outcome [3] of the same compound?
The outcome was “inactive”.

What does the source list for Nc1ccccc1NC(=O)c1ccc(CNC(=O)OCc2cccnc2)cc1?
Potency [1]: inactive; Potency [2]: inactive; outcome [3]: inactive

For Cc1c(CN2CCN(S(C)(=O)=O)CC2)sc2c(N3CCOCC3)nc(-c3cnc(N)nc3)nc12, which Potency [1] is on record?
Its Potency is “inactive”.

What about the Potency [2] of the same compound?
Its Potency is “inactive”.

What about the outcome [3] of the same compound?
The outcome was “inactive”.

With COc1cc(C(=O)N2CCC(N3CCN(C)CC3)CC2)ccc1Nc1ncc2c(n1)N(C)c1ccccc1C(=O)N2C as the compound, how does the Potency [1] read?
The Potency was “inactive”.

And the Potency [2]?
The Potency was “inactive”.

What about the outcome [3] of the same compound?
Its outcome is “inactive”.

Which results are given for NC1(Cc2ccc(Cl)cc2)CCN(c2ncnc3[nH]ccc23)CC1?
Potency [1]: inactive; Potency [2]: inactive; outcome [3]: inactive

Which results are given for CN(C)Cc1c(C(=O)NCCOc2ccc(C(=O)NO)cc2)oc2ccccc12?
Potency [1]: inactive; Potency [2]: inactive; outcome [3]: inactive

Which results are given for Nc1nc(Nc2ccc(S(N)(=O)=O)cc2)nn1C(=O)c1c(F)cccc1F?
Potency [1]: inactive; Potency [2]: inactive; outcome [3]: inactive

For O=C(O)CCCc1c[nH]c2ccccc12, which Potency [1] is on record?
Its Potency is “inactive”.

What about the Potency [2] of the same compound?
Its Potency is “inactive”.

And the Potency [4]?
Its Potency is “inactive”.

What about the outcome [3] of the same compound?
The outcome was “inactive”.

For CCCNC(=O)Nc1ccc(Oc2ncnc3cc(OC)c(OC)cc23)cc1Cl, which Potency [2] is on record?
The Potency was “inactive”.

And the Potency [4]?
Its Potency is “inactive”.

What about the outcome [3] of the same compound?
Its outcome is “inactive”.

Which Potency [1] does the source give for COc1ccc2c(OCc3nnc4ccc(-c5ccccc5)nn34)ccnc2c1 here?
Its Potency is “inactive”.

And the Potency [4]?
Its Potency is “inactive”.

And the outcome [3]?
Its outcome is “inactive”.

What does the source list for CCCCOc1c(C(=O)c2c(F)cc(C)cc2F)cnc2n[nH]cc12?
Potency [1]: inactive; Potency [2]: inactive; outcome [3]: inactive

Which Potency [2] does the source give for O=C1CCC[C@@H]2[C@H]3CCC[N+]4([O-])CCC[C@@H](CN12)[C@@H]34 (stereo partly drawn) here?
Its Potency is “inactive”.

And the Potency [4]?
Its Potency is “inactive”.

What about the outcome [3] of the same compound?
Its outcome is “inactive”.

What does the source list for Cn1c(=O)n(-c2ccc(C(C)(C)C#N)cc2)c2c3cc(-c4cnc5ccccc5c4)ccc3ncc21?
Potency [1]: inactive; outcome [3]: inactive

Which Potency [1] does the source give for COc1ccc(-c2cc3c(C)nc(N)nc3n(C3CCC(OCCO)CC3)c2=O)cn1 (stereo not drawn) here?
Its Potency is “inactive”.

What about the Potency [2] of the same compound?
The Potency was “inactive”.

And the outcome [3]?
The outcome was “inactive”.

What does the source list for Cc1cc(N2CCOCC2)cc2[nH]c(-c3c(NC[C@@H](O)c4cccc(Cl)c4)cc[nH]c3=O)nc12?
Potency [2]: inactive; Potency [5]: 44 µM (active); Potency [6]: inactive; Potency [7]: inactive; outcome [3]: inactive

For COc1cc2c(Oc3ccc4[nH]c(C)cc4c3F)ncnc2cc1OCCCN1CCCC1, which Potency [2] is on record?
Its Potency is “inactive”.

What about the Potency [4] of the same compound?
The Potency was 20.8 µM (active).

What about the outcome [3] of the same compound?
Its outcome is “inactive”.

With COc1cccc2c(NCc3ccccc3)nc(-n3c(N)nc4ccccc43)nc12 as the compound, how does the Potency [1] read?
Its Potency is 50.1 µM (active).

And the Potency [2]?
Its Potency is “inactive”.

And the outcome [3]?
Its outcome is “inactive”.

For CC(=O)Nc1nc(C)c(-c2ccc(Cl)c(S(=O)(=O)NCCO)c2)s1, which Potency [1] is on record?
The Potency was “inactive”.

And the Potency [2]?
Its Potency is “inactive”.

And the outcome [3]?
Its outcome is “inactive”.

With CNC(=O)c1ccc(N2C(=S)N(c3cnc(C#N)c(C(F)(F)F)c3)C(=O)C23CCC3)cc1F as the compound, how does the Potency [2] read?
Its Potency is “inactive”.

And the Potency [4]?
Its Potency is “inactive”.

And the outcome [3]?
Its outcome is “inactive”.

Which Potency [2] does the source give for CCOC(=O)C1=C(C)NC2=C(C(=O)CC(C)(C)C2)C1c1ccc(-c2ccccc2)cc1 (stereo not drawn) here?
The Potency was “inactive”.

And the Potency [5]?
Its Potency is “inactive”.

What about the Potency [6] of the same compound?
The Potency was “inactive”.

And the Potency [8]?
The Potency was “inactive”.

And the Potency [7]?
Its Potency is “inactive”.

What about the Potency [9] of the same compound?
The Potency was “inactive”.

With CN1CCN(Cc2ccc(NC(=O)Nc3ccc(Oc4cc(NC(=O)C5CC5)ncn4)cc3)cc2C(F)(F)F)CC1 as the compound, how does the Potency [2] read?
Its Potency is “inactive”.

What does the source list for CCS(=O)(=O)c1cccc(-c2cc(C(=O)NC3CCN(C)CC3)c(C)c3[nH]c4ncc(C)cc4c23)c1?
Potency [2]: inactive; Potency [5]: inactive; Potency [7]: inactive; Potency [9]: 20.8 µM (active); Potency [4]: 1.86 µM (active); outcome [3]: inactive
